From PubChem BioAssay AID1259341 (Broad Institute, 2017)
A number with no mark means an inactive call. Active and inactive are the calls of the source.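 Rule for the calls: active = activity change under -35% in any replicate well, with more than 20 beads read in that well; inactive = the rest.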

Molecular target: Caspase recruitment domain-containing protein 9 (Homo sapiens) + E3 ubiquitin-protein ligase TRIM62 (Homo sapiens) (UniProt Q9H257+Q9BVG3)
Experiment: CARD9/TRIM62 protein interaction inhibitors – cell lysate, HEK293FT lysates, Luminex bead ELISA, primary screen (AID 1259341);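 note: PE anti-Flag signal of Flag-CARD9 captured by myc-TRIM62 beads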
Settings: PE fluorescence, hits give low values, concentration not given here

Chain of Caspase recruitment domain-containing protein 9 (Homo sapiens) + E3 ubiquitin-protein ligase TRIM62 (Homo sapiens) (Q9BVG3 whole entry, looked up, the tested form may be a part): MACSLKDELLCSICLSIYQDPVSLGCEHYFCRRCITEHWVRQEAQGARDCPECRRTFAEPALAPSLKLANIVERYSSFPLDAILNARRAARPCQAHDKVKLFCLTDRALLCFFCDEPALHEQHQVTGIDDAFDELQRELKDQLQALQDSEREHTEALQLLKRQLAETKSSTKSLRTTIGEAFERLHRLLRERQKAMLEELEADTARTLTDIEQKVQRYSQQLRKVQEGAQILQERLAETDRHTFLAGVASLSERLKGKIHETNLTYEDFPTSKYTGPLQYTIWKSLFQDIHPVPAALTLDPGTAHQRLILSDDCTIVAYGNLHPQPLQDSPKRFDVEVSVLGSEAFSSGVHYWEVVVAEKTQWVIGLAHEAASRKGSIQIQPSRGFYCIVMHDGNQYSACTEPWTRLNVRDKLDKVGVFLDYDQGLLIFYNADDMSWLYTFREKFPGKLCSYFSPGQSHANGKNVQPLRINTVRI
Chain of Caspase recruitment domain-containing protein 9 (Homo sapiens) + E3 ubiquitin-protein ligase TRIM62 (Homo sapiens) (Q9H257 whole entry, looked up, the tested form may be a part): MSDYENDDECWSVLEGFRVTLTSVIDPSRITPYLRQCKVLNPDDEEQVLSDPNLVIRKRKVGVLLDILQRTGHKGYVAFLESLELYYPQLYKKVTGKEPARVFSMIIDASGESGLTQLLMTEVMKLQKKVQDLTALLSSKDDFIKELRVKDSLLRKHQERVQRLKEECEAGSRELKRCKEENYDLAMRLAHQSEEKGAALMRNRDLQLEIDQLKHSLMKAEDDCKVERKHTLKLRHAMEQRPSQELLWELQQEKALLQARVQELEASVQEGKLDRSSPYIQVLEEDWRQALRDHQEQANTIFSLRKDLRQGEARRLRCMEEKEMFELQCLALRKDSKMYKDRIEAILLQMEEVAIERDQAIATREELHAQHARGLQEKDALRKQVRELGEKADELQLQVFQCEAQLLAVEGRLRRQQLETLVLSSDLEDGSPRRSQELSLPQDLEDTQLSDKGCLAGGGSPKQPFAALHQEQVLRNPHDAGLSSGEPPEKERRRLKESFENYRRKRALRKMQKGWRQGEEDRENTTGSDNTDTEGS

SMILES | activity change, negative = inhibition
Cc1ccccc1C(=O)Nc1cnc(N2CCC(C(N)=O)(N3CCCCC3)CC2)c(C(=O)O)c1 | -48.4% (active)
COc1ccc(S(=O)(=O)c2ccccc2)cc1NS(=O)(=O)c1cccc(C(=O)O)c1 | -0.344%
C[C@H](CO)N1C[C@H](C)[C@@H](CN(C)C(=O)C2CCCCC2)OCCCC[C@H](C)Oc2ccc(NS(=O)(=O)c3cn(C)cn3)cc2C1=O | -7.17%
O=C(Nc1nc(-c2ccccn2)cs1)c1cccc(-n2cnnn2)c1 | 199%
c1ccc(-c2nc(-c3ccco3)n3ccccc23)cc1 | -5.09%
